PubChem BioAssay (NCATS)
Results filed as inconclusive are left out. Calls of active or inactive are those of the source. Unless noted, the call rests on the fitted dose curve; in most records, active means well fitted curve in the direction sought with a large enough effect; inconclusive means small, poorly fitted or top-dose-only effect, or another doubt; inactive means no such curve, though single readings can be large; an effect the other way counts as inactive or inconclusive.

Tests used:
[1] = AP1 Signaling Pathway (AID 357; active means well fitted curve in either direction with a large enough effect, not every such curve was filed as active;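 further: ME-180 reporter cells stimulated with EGF at its EC50 level; on the % scale 0 is the no-effect control and ±100 the full control effect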); conditions: ME-180 AP-1-bla reporter, EGF-induced, beta-lactamase ratio, 5 h; at 7.69 µM (top of the series) unless noted
In short: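 A ratiometric CCF4 readout (405 nm excitation; 460 and 530 nm emission) quantified AP-1-driven beta-lactamase in ME-180 cells after 5 h with compound and EC50 EGF; AC50 values were derived for activators and inhibitors.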

[2] = target: Cytochrome P450 1A2 (Homo sapiens) (UniProt P05177); experiment: p450-cyp1a2 (AID 410; calls by dose curve; further: potency means the concentration at half of the fitted maximal effect)
In short: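 Human CYP1A2 (20nM) demethylated Luciferin-ME at its Km (100uM) in 100mM KPO4. After 10 min compound preincubation, NADPH regeneration ran the reaction 60 min at room temperature. Luciferin was read by luminescence, normalized to 57 uM furafylline.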

[3] = NFAT Signaling Pathway (AID 444; active means well fitted curve in either direction with a large enough effect, not every such curve was filed as active;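 further: carbachol stimulus at about its EC50 of 1 µM final; on the % scale 0 is the no-effect control and ±100 the full control effect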); conditions: Jurkat NFAT-bla M1, carbachol, beta-lactamase ratio, 5 h; at 7.69 µM (top of the series) unless noted
In short: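 Jurkat cells carrying an NFAT-driven β-lactamase reporter and co-transfected muscarinic M1 receptor were treated with compound plus carbachol (1 uM final, an EC50 level) for 5 h at 37 °C. CCF4 loading followed for 1 h at RT; 460/530 nm ratio gave %activity.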

[4] = Stat Signaling Pathway (AID 446; active means well fitted curve in either direction with a large enough effect, not every such curve was filed as active;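 further: ME-180 cervical cancer cells given 40 pM IL-6 alongside compound; SIE-controlled beta-lactamase reporter measured as 460/530 nm FRET emission ratio; on the % scale 0 is the no-effect control and ±100 the full control effect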); conditions: ME-180 SIE beta-lactamase reporter, IL-6 stimulated, 5 h; at 7.69 µM (top of the series) unless noted
In short: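 IL-6/STAT signaling read in ME-180 cells via an SIE beta-lactamase reporter. Stimulus was 40 pM IL-6 (its AC50) for 5 hrs, so both activation and inhibition register.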

[5] = target: Glucocorticoid receptor (Homo sapiens) (UniProt P04150); experiment: GR-GFP Redistribution (AID 450;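 active means compounds whose dose series gives a full or clear partial fitted curve of increased nuclear translocation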; further: potency means the concentration at half of the fitted maximal effect); conditions: U2OS GR-GFP nuclear translocation, laser cytometry, 2 h
[6] = target: Glucocorticoid receptor (Homo sapiens) (UniProt P04150); experiment: GR-EFC Redistribution (AID 451; calls by dose curve; further: potency means the concentration at half of the fitted maximal effect); conditions: CHO-K1 GR-EFC translocation, beta-gal luminescence, 2 h
In short: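 CHO-K1 cells stably expressing nuclear-localized β-gal enzyme acceptor and GR fused C-terminally to the enzyme donor fragment; ligand-driven nuclear translocation restores β-gal by complementation. Compounds titrated up to 46 uM final, 2 h at 37 °C; luminescence read.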

[7] = target: Mitogen-activated protein kinase 10 (Mus musculus) (UniProt Q61831); experiment: JNK3 AlphaScreen Assay (AID 530; active means well fitted curve in either direction with a large enough effect, not every such curve was filed as active;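 further: kinase came from lysate of stimulated human HepG2 cells; signal reports phosphorylation of biotinylated GST-cJun 1-79 at Ser73 with 10 µM ATP; on the % scale 0 is the no-effect control and ±100 the full control effect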)
In short: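 JNK3 came from HepG2 lysates pre-activated with IL-1beta and TNF-alpha and phosphorylated biotinylated GST-cJun (1-79) at 10 uM ATP, pH 7.6, room temperature. Compounds were titrated. AlphaScreen signal used anti-phospho-cJun (Ser73) antibody.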

[8] = target: 3',5'-cyclic-AMP phosphodiesterase 4B (Homo sapiens) (UniProt Q07343); experiment: qHTS Assay for Inhibitors of PDE-IV (AID 607; active means well fitted activation curve with a large enough effect in the main read-out, with a control signal flat, not every such curve was filed as active; further: % of control where 0% means no effect)
In short: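 Live HEK293 cells with a modified cyclic nucleotide-gated (CNG) channel report intracellular cAMP via membrane-potential dye fluorescence (ex 535/em 590 nm). Endogenous PDE-IV was targeted. Compounds were tested at up to 22.9 uM final; RO 20-1724 100 uM served as control.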

[9] = target: Cytochrome P450 3A4 (Homo sapiens) (UniProt P08684); experiment: qHTS Assay for Inhibitors and Substrates of Cytochrome P450 3A4 (AID 884); further: potency means the concentration at half of the fitted maximal effect; nearly all actives have a fitted effect of over 50% in size
In short: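 20 nM human CYP3A4 with 25 uM Luciferin-PPXE (at KM) in 200 mM KPO4, preincubated 10 min with compound; NADPH regeneration started a 60 min RT reaction. Luciferin detected by luminescence, normalized to 57 uM ketoconazole as full inhibition.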

[10] = target: Cytochrome P450 3A4 (Homo sapiens) (UniProt P08684); experiment: qHTS Assay for Activators of Cytochrome P450 3A4 (AID 885); further: nearly all actives have a fitted effect of over 65% in size
In short: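 Quantitative HTS format: compounds preincubated with 20nM human CYP3A4 and Luciferin-PPXE substrate at KM, reaction started by NADPH regeneration, stopped after 60 min, luciferase luminescence read 20 min later.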

[11] = qHTS Assay for Lipid Storage Modulators (AID 1519; calls by dose curve); conditions: Drosophila S3 cells, BODIPY lipid droplet/cell ratio, laser cytometry, cells loaded with oleic acid; for activity change, negative = inhibition: at 57.5 µM (top of the series)
In short: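 Cells seeded at 5,000 per well were treated with compounds over a concentration series and loaded with oleic acid (400 uM, as added). Lipid droplet fluorescence (488 nm excitation, 500-530 nm channel) was read by laser-scanning cytometry and normalized to 20 uM Triacsin C.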

[12] = target: Dual specificity protein kinase CLK4 (Homo sapiens) (UniProt Q9HAZ1); experiment: qHTS Assay for Inhibitors of CDC-like Kinase 4 (ADP-Glo Assay) (AID 1771); further: nearly all actives have a fitted effect of over 70% in size; further: potency means the concentration at half of the fitted maximal effect
In short: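 Clk4 (25 nM) was incubated 1 hr at room temperature with 100 uM RS repeat peptide and 1 uM ATP in buffer with 2 mM MgCl2, 0.5 mM EGTA, 2.5 mM DTT. ADP formed was quantified by ADP-Glo luminescence.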

[13] = target: Dual specificity protein kinase CLK4 (Homo sapiens) (UniProt Q9HAZ1); experiment: qHTS Assay for Inhibitors of CDC-like Kinase 4 (ADP-FP Assay) (AID 1795);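 further: recombinant human CLK4 phosphorylating RS repeat peptide at 1 µM ATP; on the % scale 0 is the no-effect control and ±100 the full control effect; nearly all actives have a fitted effect of over 60% in size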
In short: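 Inhibition of ADP formation by 6.25 nM Clk4 is measured using 1 uM ATP and 100 uM RS repeat peptide over one hour. Produced ADP displaces a fluorescent tracer from antibody, lowering polarization.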

[14] = target: Ubiquitin carboxyl-terminal hydrolase 1 (Homo sapiens) (UniProt O94782); experiment: Inhibitors of USP1/UAF1: Pilot qHTS (AID 504865);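 further: rhodamine fluorescence freed from ubiquitin-rhodamine substrate followed over time; top concentration of the series differs between compounds; on the % scale 0 is the no-effect control and ±100 the full control effect; nearly all actives have a fitted effect of over 35% in size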
In short: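 Kinetic fluorescence assay: 1nM USP1/UAF1, 15 min compound preincubation, then 150nM Ub-Rho; 480/540 nm.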

[15] = Primary qHTS for small molecule stabilizers of the endoplasmic reticulum resident proteome: Secreted ER Calcium Modulated Protein (SERCaMP) assay (AID 1508630); further: on the % scale 0 is the no-effect control and ±100 the full control effect
In short: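 GLuc-SERCaMP-expressing SH-SY5Y cells, pretreated 16 h with compound, are challenged with thapsigargin to empty ER calcium stores; after 4 h, coelenterazine is added directly to the medium and luminescence is imaged.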

[16] = target: Lysosomal acid glucosylceramidase (Homo sapiens) (UniProt P04062); experiment: Glucocerebrosidase-p2 (AID 348; in the data active means potency below about 10 µM; further: potency means the concentration at half of the fitted maximal effect); conditions: purified GBA, blue fluorogenic substrate, 40 min
In short: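 Compounds titrated from 0.6 nM upwards against 0.2 nM enzyme in pH 5.9 citric acid/KH2PO4, taurocholate, tween-20; blue fluorogenic substrate 80 uM, 40 min room temperature, stopped and read Ex 365/Em 440 for AC50.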

[17] = qHTS Assay for Identification of Small Molecule Agonists for Hypoxia Response Element Signaling Pathway (AID 914; active means well fitted activation curve with a large enough effect in the signal ratio, with a control signal flat, not every such curve was filed as active; the % refers to the signal ratio; further: potency means the concentration at half of the fitted maximal effect); conditions: ME-180 (cervical carcinoma) HRE-bla reporter, beta-lactamase ratio, CoCl2, 17 h; activation: stronger effect = higher value
In short: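 HRE-bla ME-180 assay for agonist-like enhancement of an EC50 CoCl2 stimulus: 17 h at 37 degrees Celsius, CCF4 for 2.5 h, ratiometric 460/530 nm signal converted to %Activity and fitted to AC50.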

[18] = measured here: cell count channel max response
[19] = measured here: lipid channel max response

Chain of Ubiquitin carboxyl-terminal hydrolase 1 (Homo sapiens) (O94782 whole entry, looked up): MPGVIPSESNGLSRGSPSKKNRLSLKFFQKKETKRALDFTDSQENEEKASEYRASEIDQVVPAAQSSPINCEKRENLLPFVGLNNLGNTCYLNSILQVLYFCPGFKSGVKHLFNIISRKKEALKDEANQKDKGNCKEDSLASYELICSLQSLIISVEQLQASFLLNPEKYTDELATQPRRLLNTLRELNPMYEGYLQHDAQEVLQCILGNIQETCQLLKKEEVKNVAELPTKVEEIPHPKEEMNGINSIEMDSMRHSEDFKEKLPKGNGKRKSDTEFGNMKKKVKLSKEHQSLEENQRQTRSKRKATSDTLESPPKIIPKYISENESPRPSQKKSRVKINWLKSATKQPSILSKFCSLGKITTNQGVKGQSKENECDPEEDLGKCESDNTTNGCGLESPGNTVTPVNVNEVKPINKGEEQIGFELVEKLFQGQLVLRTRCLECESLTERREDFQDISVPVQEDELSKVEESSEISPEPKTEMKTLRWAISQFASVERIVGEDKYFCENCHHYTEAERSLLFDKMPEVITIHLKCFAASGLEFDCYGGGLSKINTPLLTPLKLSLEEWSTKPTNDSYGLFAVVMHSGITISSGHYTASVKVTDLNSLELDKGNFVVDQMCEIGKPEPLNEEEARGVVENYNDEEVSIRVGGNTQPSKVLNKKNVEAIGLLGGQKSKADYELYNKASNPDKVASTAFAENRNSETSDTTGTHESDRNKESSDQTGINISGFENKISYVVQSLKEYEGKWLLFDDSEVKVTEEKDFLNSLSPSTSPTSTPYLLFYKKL
Chain of Glucocorticoid receptor (Homo sapiens) (P04150 whole entry, looked up, the tested form may be a part): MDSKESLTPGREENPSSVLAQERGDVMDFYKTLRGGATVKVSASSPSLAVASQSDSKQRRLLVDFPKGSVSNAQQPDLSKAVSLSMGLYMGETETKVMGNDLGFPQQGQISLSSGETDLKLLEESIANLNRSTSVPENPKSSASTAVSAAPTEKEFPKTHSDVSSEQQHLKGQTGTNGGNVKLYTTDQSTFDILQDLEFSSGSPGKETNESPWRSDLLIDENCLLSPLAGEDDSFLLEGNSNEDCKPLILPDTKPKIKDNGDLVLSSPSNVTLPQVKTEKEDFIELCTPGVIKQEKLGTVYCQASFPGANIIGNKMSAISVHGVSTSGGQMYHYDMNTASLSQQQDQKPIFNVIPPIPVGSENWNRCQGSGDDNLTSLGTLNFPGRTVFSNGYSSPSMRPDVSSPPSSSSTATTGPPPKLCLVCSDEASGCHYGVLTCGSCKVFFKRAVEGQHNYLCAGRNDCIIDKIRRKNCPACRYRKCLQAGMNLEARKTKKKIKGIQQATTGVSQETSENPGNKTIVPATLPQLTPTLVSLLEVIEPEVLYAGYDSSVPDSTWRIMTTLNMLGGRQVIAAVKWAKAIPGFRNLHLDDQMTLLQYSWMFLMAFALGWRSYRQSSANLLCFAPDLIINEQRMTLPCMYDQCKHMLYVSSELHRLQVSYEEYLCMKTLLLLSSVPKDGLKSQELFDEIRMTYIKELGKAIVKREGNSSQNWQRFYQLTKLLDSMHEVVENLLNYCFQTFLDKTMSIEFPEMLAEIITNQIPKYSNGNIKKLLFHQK
Chain of Dual specificity protein kinase CLK4 (Homo sapiens) (Q9HAZ1 whole entry, looked up): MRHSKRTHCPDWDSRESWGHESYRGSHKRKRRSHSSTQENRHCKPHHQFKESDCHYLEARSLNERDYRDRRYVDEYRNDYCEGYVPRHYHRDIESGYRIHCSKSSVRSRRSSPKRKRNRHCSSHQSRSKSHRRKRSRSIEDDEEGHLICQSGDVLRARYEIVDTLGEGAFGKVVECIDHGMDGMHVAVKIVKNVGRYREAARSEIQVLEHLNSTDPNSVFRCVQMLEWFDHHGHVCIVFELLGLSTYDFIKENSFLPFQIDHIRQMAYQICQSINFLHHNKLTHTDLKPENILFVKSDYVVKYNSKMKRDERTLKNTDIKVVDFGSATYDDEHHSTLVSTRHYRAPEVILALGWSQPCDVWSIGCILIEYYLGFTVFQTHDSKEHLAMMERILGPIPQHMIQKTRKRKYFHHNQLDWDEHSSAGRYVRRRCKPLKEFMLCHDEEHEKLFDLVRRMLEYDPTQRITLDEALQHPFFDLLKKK
Chain of Cytochrome P450 3A4 (Homo sapiens) (P08684 whole entry, looked up): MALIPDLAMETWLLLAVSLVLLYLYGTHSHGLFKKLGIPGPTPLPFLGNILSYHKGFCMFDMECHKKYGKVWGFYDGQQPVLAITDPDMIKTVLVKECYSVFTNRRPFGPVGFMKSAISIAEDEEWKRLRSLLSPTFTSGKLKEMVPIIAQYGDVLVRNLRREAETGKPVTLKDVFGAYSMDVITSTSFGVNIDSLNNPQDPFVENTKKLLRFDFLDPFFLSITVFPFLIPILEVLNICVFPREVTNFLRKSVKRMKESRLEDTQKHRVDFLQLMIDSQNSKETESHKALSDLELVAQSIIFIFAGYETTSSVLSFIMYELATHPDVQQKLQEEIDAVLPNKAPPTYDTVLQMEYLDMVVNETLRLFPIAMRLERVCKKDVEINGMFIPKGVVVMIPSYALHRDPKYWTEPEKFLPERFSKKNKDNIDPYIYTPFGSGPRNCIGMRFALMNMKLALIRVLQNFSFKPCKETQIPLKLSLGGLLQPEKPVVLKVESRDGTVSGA
Chain of Lysosomal acid glucosylceramidase (Homo sapiens) (P04062 whole entry, looked up): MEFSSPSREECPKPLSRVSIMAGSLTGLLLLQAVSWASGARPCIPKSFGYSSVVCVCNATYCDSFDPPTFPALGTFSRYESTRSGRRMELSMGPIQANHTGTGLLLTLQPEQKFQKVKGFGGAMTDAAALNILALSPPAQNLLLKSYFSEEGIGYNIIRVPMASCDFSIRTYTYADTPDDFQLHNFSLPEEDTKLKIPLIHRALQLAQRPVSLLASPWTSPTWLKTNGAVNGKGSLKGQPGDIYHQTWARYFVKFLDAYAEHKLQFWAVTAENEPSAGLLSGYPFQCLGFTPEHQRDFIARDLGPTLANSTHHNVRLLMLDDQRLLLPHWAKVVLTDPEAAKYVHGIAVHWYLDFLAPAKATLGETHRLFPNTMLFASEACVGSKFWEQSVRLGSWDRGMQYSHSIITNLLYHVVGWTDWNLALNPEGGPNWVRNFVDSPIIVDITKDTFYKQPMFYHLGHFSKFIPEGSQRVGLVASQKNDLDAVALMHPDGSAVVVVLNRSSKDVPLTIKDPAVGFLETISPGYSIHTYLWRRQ
Chain of 3',5'-cyclic-AMP phosphodiesterase 4B (Homo sapiens) (Q07343 whole entry, looked up): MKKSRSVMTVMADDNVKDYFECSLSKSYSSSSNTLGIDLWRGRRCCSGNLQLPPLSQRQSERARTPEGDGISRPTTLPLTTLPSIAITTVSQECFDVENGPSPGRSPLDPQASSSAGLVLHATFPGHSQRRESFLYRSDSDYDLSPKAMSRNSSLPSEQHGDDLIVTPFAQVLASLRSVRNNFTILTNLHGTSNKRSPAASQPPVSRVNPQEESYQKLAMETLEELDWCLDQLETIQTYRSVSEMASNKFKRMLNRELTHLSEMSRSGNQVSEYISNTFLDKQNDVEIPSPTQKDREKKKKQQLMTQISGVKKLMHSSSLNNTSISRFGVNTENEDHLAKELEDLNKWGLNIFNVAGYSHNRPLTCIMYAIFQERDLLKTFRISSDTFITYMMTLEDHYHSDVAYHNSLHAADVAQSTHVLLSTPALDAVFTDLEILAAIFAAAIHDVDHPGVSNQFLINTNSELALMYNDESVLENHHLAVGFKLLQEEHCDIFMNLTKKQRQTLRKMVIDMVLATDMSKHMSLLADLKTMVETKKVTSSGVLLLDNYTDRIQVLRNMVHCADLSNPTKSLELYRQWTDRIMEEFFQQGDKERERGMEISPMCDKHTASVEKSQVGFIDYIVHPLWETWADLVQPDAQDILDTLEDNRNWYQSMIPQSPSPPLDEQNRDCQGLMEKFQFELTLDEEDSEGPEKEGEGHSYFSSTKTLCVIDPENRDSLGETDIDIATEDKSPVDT
Chain of Cytochrome P450 1A2 (Homo sapiens) (P05177 whole entry, looked up): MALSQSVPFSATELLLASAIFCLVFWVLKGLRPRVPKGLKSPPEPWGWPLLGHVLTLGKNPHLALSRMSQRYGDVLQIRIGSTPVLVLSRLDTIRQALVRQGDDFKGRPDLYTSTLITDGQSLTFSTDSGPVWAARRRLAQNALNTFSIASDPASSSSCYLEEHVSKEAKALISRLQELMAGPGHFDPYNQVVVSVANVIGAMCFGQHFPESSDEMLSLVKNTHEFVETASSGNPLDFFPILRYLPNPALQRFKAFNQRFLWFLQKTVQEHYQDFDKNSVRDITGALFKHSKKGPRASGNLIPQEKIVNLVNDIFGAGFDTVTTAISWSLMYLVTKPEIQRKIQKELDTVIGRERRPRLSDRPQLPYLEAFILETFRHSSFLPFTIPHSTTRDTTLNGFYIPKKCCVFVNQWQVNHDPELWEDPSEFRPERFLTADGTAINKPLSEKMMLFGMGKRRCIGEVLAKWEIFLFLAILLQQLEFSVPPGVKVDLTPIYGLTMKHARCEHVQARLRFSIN

CS(=O)(=O)Nc1cccc(-c2cncnc2Nc2ccc(F)cc2)c1
26.3%: max response [11, 19]
21.9%: max response [11, 18]
active: Potency [2] 5.01 µM | Potency [9] 0.316 µM | Potency [12] 31.6 µM
inactive: activity change, negative = inhibition [1] -19.4% | activity change, negative = inhibition [3] 26% | activity, negative = inhibition [4] 13.7% | Potency [5] > 46 µM | Potency [6] > 46 µM | outcome [7] | Potency [8] | Potency [10] | activity change, negative = inhibition [11] 8.07% | Potency [13] | Potency [14] | Potency [15]

CCNc1ncc2nc(-c3ccccc3)c(=O)n(Cc3cccs3)c2n1
active: Potency [17] 3.16 µM
inactive: Potency [16] > 11.4 µM | Potency [6] > 46 µM | outcome [7] | Potency [10] | activity change, negative = inhibition [11] 1.76% | Potency [12] | Potency [13] | Potency [14] | Potency [15]
16%: max response [11, 19]
17.2%: max response [11, 18]

COc1ccccc1-c1ccc2ncnc(NC3CCNCC3)c2c1
10.6%: max response [11, 18]
12.3%: max response [11, 19]
inactive: Potency [16] > 11.4 µM | activity change, negative = inhibition [1] 2.47% | activity change, negative = inhibition [3] 5.17% | activity, negative = inhibition [4] 3.74% | Potency [5] > 46 µM | Potency [6] > 46 µM | outcome [7] | Potency [8] | activity change, negative = inhibition [11] 4.79% | Potency [12] | Potency [13] | Potency [14] | Potency [15]
